Among all 4,700 compounds or so, about 760 (16%) were called active. Not all results are given here. A number with no mark means an inactive call.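 Rule for the calls: active = inhibition above a cutoff derived from the DMSO control wells (cut at about 28% in these data); inactive = the rest.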

For orientation: inhibition means the drop in the measured response relative to a control, in per cent.

For this test, the target named is Microphthalmia-associated transcription factor (Homo sapiens) (UniProt O75030). In words: blockers of human MITF dimerization – biochemical, AlphaScreen, triplicate, confirmation (AID 1259372). The conditions noted are these: AlphaScreen MITF homodimerization, biotin/His-MITF beads; at 2.6 µM; stronger effect = higher value. In general terms: Alpha assays give light when donor and acceptor beads are brought close together.
Microphthalmia-associated transcription factor (Homo sapiens), sequence (O75030 whole entry, looked up): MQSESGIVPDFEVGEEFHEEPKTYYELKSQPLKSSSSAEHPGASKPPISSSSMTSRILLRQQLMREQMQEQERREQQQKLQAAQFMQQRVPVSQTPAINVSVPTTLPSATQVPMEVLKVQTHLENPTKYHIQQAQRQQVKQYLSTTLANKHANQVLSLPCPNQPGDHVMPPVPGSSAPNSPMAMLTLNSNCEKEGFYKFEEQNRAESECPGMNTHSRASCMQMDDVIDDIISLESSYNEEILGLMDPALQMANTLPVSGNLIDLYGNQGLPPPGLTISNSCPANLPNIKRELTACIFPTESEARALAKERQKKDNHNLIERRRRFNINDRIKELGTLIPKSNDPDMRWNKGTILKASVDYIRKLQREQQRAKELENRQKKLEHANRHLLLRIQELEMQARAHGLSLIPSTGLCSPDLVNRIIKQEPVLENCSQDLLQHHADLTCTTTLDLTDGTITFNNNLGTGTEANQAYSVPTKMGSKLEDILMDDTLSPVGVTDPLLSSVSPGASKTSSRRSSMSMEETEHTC
Turning to `COc1cccc(CN2CCN(C(=O)c3ccccc3F)CC2)c1`, the inhibition was -1.9%. As for `O=[N+]([O-])c1ccccc1CN1CCN(Cc2ccccc2C(F)(F)F)CC1`, the figure is 3.85%.

With `COCc1nc2ccccc2n1CCc1noc(-c2ccco2)n1`, the inhibition is 6.8%. For the molecule `CCN(C(=O)Cc1nc(N)n[nH]1)C1(C(=O)Nc2ccc(C)cc2)CCCCC1`, the inhibition is 81.1% (active). As for `CC1CCC2C(=O)N(c3ccc(I)cc3)C(=O)C2C1` (configuration not stated), the figure is -5.9%. As for `CCS(=O)(=O)N1CCN(C2CCCCC2C)CC1` (configuration not stated), the figure is -1.17%; as for `COc1ccc(CN2CCN(Cc3cc(OC)c(OC)c(OC)c3)CC2)cc1`, 1.87%; as for `COc1ccc(C(CNCc2cc(=O)oc3cc4c(cc23)CCC4)N2CCOCC2)cc1` (configuration not stated), 10.3%. With `O=C(O)C1C2C=CC(O2)C1C(=O)Nc1nccs1` (configuration not stated), the inhibition was -0.18%.

In the case of `COc1ccc(-c2nc(Nc3cc(OC)c(OC)c(OC)c3)c3[nH]cnc3n2)cc1`, the inhibition was 14%. As to `Cc1cccc(CSc2n[nH]c(=O)[nH]c2=O)c1`, the inhibition is -2.69%. As for `O=C(O)CCCCC1SCC2NC(=O)NC21O` (configuration not stated), the figure is 116% (active). With `CC(=O)c1cccc(N2C(=O)c3cccnc3C2=O)c1`, the inhibition was 0.46%. As for `Cc1cccnc1NC(=O)CSc1nnc(COc2ccc(C(C)C)cc2)n1C`, the figure is 5.99%; as for `C/C(N)=C(/C#N)C(=O)COC(=O)c1c2c(nc3ccccc13)/C(=C/c1ccco1)CC2`, 90.7% (active). As for `CC(C)CO/N=C1\C[C@@H](O)[C@@H](O)[C@@H]2[C@@H]3C(=O)N([C@@H](C)c4ccccc4)C(=O)[C@@H]3CC[C@@H]12`, the figure is 3.51%; as for `CCOc1ccc(OCCCCNCCO)cc1`, 10.6%. As for `CC[C@@H]1NC(=O)[C@H]2CN(C(=O)NCc3ccccc3)CCN2C1=O`, the figure is 73.6% (active); as for `N#Cc1ccc(/C=N/NC(=O)c2cc([N+](=O)[O-])cc([N+](=O)[O-])c2)cc1`, 3.87%. For the molecule `Cc1ccc(C(C)C)c(OCCN2CCNCC2)c1`, the inhibition is -8.7%. As for `COc1cc(CN2CCN(Cc3ccc(C)cc3)CC2)c([N+](=O)[O-])cc1OC`, the figure is 6.72%; as for `Cc1cc(OCCN2CCN(C)CC2)ccc1C(C)C`, -2.72%. Take `CCN(CCN(C)C)Cc1c(Cl)cccc1Cl`: the inhibition is -9.82%. As for `Brc1cccc(CN2CCN(Cc3cccnc3)CC2)c1`, the figure is 5.44%; as for `CCCS(=O)(=O)N1CCN(C(C)C)CC1`, 10.5%; as for `O=C(Cc1cccs1)N/N=C\C=C\c1ccco1`, 79.7% (active). `CC(C)c1ccc(C2/C(=C(/O)c3ccccc3)C(=O)C(=O)N2CCN(C)C)cc1` (configuration not stated): the inhibition is 4.9%. As for `CCN1CCN(CC(=O)N/N=C/c2cccc(Cl)c2)CC1`, the inhibition was 2.25%. As for `COc1cc(CN2CCN(Cc3ccc(OC)c(OC)c3)CC2)cc(OC)c1`, the figure is 4.54%; as for `O=C(Nc1ccc2c(c1)OCO2)C(c1ccccc1)N(Cc1ccccc1)Cc1ccccc1` (configuration not stated), -3.96%. As for `COc1ccc(Br)cc1CN1CCN(CCOCCO)CC1`, the figure is -4.85%; as for `Cc1cc(S(=O)(=O)Nc2ccc3c(c2)OCCO3)ccc1-n1cnnn1`, 5.76%; as for `COC(=O)C(C)CN1CCN(Cc2ccc3c(c2)OCO3)CC1` (configuration not stated), 1.84%. As for `COc1ccc(COCC(O)CNCC(C)(C)CN(C)C)cc1OC` (configuration not stated), the figure is 3.01%; as for `COc1cc(CN2CCN(Cc3ccccc3Br)CC2)cc(OC)c1`, 9.11%.

As for `CCOc1ccc(CN2CCCN(C)CC2)cc1`, the inhibition is 5.9%. As for `CCCS(=O)(=O)N1CCN(Cc2cccc(Cl)c2)CC1`, the figure is 4.65%.

For `COc1cc(CN2CCN(Cc3ccco3)CC2)c([N+](=O)[O-])cc1OC`, the inhibition was 16.3%. On to `CS(=O)(=O)N1CCN(Cc2cccc(Cl)c2)CC1`, for which the inhibition was -2.19%. As for `O=C(Nc1ccc(-c2ccncc2)c(C(F)(F)F)c1)C1COc2ccccc2O1` (configuration not stated), the figure is 42.5% (active).

With `O=[N+]([O-])c1ccccc1CN1CCN(Cc2cccnc2)CC1`, the inhibition was 14.6%. In the case of `O=C(c1ccccc1)N1CCN(C2CCCC2)CC1`, the inhibition is -3.05%. `CC(c1ccccn1)N(CCN(C)C)C(=S)Nc1ccccc1F` (configuration not stated): the inhibition was 19.9%.

For `N#C/C(=C/c1ccc(-c2ccc3c(c2)C(=O)NC3=O)o1)C(=O)O`, the inhibition is 6.58%. As for `CSc1ccc(CN2CCN(Cc3cccc(Oc4ccccc4)c3)CC2)cc1`, the inhibition is 6.75%. As for `NS(=O)(=O)c1cccc(NC(=O)COc2ncnc3sc(-c4ccccc4)cc23)c1`, the figure is 13.3%; as for `COc1ccc(CN2CCN(Cc3cccnc3)CC2)cc1OCc1ccccc1`, 3.98%.

In the case of `CCN1CCN(CC(O)COc2cccc(C(=O)OC)c2)CC1` (configuration not stated), the inhibition is -4.86%. For `CC(=O)c1ccc(NC(=O)C(C)NCc2ccc(C)cc2)cc1` (configuration not stated), the inhibition is 3.11%. On to `CCOc1cccc(C2C(C(=O)OCCOc3ccccc3)=C(C)NC3=C2C(=O)CCC3)c1` (configuration not stated), for which the inhibition was 2.03%.

As to `C[C@@H](OCc1ccccc1)[C@@H]1NC(=O)[C@H]2CN(C(=O)Nc3cccc(F)c3)CCN2C1=O`, the inhibition is 68.9% (active). As for `COc1ccc(CN2CCN(Cc3ccccc3C)CC2)c(OC)c1OC`, the figure is -1.26%. With `CC1CCCCC1NC(=O)CSc1nnc(-c2ccncc2)n1CCCN(C)C` (configuration not stated), the inhibition was 8.82%.

Turning to `CCSc1ccccc1C(=O)N1CCN(c2ccc(-c3ccccn3)nn2)CC1`, the inhibition is 111% (active).

As to `COc1cc(CN2CCN(C(=O)C(c3ccccc3)c3ccccc3)CC2)cc(OC)c1OC`, the inhibition was 5.49%.

`c1cc2c(cc1CN1CCN(C3CCCCC3)CC1)OCO2`: the inhibition was -2.28%.

In the case of `O=C(c1cccc(Cl)c1)N1CCN(Cc2cccnc2)CC1`, the inhibition is 16.8%.

Turning to `CCN1CCN(CCCCOc2ccccc2F)CC1`, the inhibition is 6.76%. As for `COc1cccc(CN2CCN(Cc3ccc(C(F)(F)F)cc3)CC2)c1OC`, the figure is 1.8%; as for `Cc1cnc(NCc2ccc3c(c2)OCO3)nc1Nc1ccccc1`, -0.48%; as for `CCN(CC)C(=O)C1CCCN(Cc2cccc(Cl)c2)C1` (configuration not stated), -2.94%. For the molecule `COc1ccc(CN2CCN(C3CCC(C)CC3)CC2)c(OC)c1OC` (configuration not stated), the inhibition was 2.96%.

As to `Cc1cccc(OCCN2CCNCC2)c1C`, the inhibition was -3.54%. As for `CCCCCOc1ccc(OC(=O)c2ccc(-c3ccc(CCC)cn3)cc2)cc1`, the figure is 4.5%; as for `NC(=O)COC(=O)/C=C/c1ccc(I)o1`, 57.8% (active). As for `CN(C)c1cccc(Nc2ccc(-c3cccc(C=O)c3)cn2)c1`, the figure is 65.7% (active); as for `O=C(O)CCCCCNC(=O)/C(=C\c1ccco1)NC(=O)c1ccccc1`, 25.9%; as for `O=C1NC(c2ccccc2[N+](=O)[O-])C(C(=O)c2cccs2)C(O)(C(F)(F)F)N1` (configuration not stated), 4.8%. Turning to `COC(=O)c1sc(NC(=O)c2ccccc2C)c(C#N)c1C`, the inhibition is -8.1%. As for `Cc1ccc(C)c(OCCN2CCOCC2)c1C`, the figure is 15.2%; as for `COc1ccc(Br)cc1CN1CCN(C(=O)c2cccnc2)CC1`, 8.4%; as for `O=S(=O)(c1ccc(Br)cc1Cl)N1CCN(CCc2ccncc2)CC1`, 11.6%. In the case of `COc1cc(Nc2ncnc3c2nc(N2CCOCC2)n3C(C)C)cc(OC)c1OC`, the inhibition was -3.35%. Consider `COc1ccc(OCCCC(=O)Oc2ccc(OC)cc2)cc1`, for which the inhibition was 4.29%. As for `COc1cc(N2CCOCC2)ccc1Nc1cc(Nc2ccccc2-n2cccn2)c(C(F)(F)F)cn1`, the figure is 31.5% (active); as for `CC1CN(CCOc2ccccc2[N+](=O)[O-])CC(C)O1` (configuration not stated), 6.95%; as for `OCCOCCN1CCN(Cc2ccc(Cl)cc2)CC1`, 1.57%. As for `Cc1cc(NC(=O)/C=C/C(=O)N(CC(=O)NC2CCCC2)c2ccc(F)cc2)no1`, the figure is 10.1%. With `Cc1nc2sc(C(c3ccccc3Cl)N3CCC4(CC3)OCCO4)c(O)n2n1` (configuration not stated), the inhibition was 13.8%.

Take `COc1ccc(OCCn2ccnc2C)cc1`: the inhibition is -1.1%. Turning to `COc1ccc(CN2CCN(Cc3ccccc3C(F)(F)F)CC2)cc1OC`, the inhibition is 24.4%. As for `Cc1cc(C(C)(C)C)ccc1OCCN1CCNCC1`, the figure is -3.14%; as for `COc1ccc(CN2CCN(Cc3cc(OC)ccc3OC)CC2)cc1`, -1.47%. For `Fc1cccc(Cl)c1Cn1nnc(-c2ccncc2)n1`, the inhibition is 13.6%. Take `COc1ccc(C(=O)COC(=O)CNS(=O)(=O)/C=C/c2ccc(C)cc2)cc1OC`: the inhibition was 7.42%. Turning to `CCc1ccc(OCCCCn2ccnc2)cc1`, the inhibition was -7.12%.

Consider `COc1ccccc1CN1CC(C)OC(C)C1` (configuration not stated), for which the inhibition is -2.69%. As for `c1cc2c(cc1CN1CCN(C3CCCC3)CC1)OCO2`, the figure is -0.1%; as for `COCCCN1C(=O)c2cccc3c(C(=O)c4ccccc4)ccc(c23)C1=O`, 10.4%. As for `N#Cc1nc(COc2cccc(Cl)c2)oc1NCCCn1ccnc1`, the figure is 43.8% (active).

In the case of `COc1ccc(CNCC2CN(CC(C)C)CCO2)cc1` (configuration not stated), the inhibition was 10%. Consider `COc1ccc(OC)c(CN2CCN(Cc3ccc(Cl)cc3)CC2)c1`, for which the inhibition was 7.55%.

For the molecule `Clc1ccc(CN2CCN(CC3CC=CCC3)CC2)cc1` (configuration not stated), the inhibition was -2.27%. As for `O=C(CCC(=O)OCc1ccc(Cl)cc1)Nc1ccc([N+](=O)[O-])cc1`, the figure is 13.1%; as for `O=C(CN1CCN(CC(=O)c2ccco2)CC1)Nc1ccc(Cl)c(Cl)c1`, 10.7%; as for `O=S(=O)(c1ccc(F)cc1)N1CCN(Cc2ccccc2C(F)(F)F)CC1`, 3.94%. As for `CCCS(=O)(=O)N1CCN(Cc2ccccc2Br)CC1`, the figure is 7.16%. `CCCCC(=O)NCc1ccc(F)cc1`: the inhibition is 17.4%. Consider `CN(CCc1ccccn1)Cc1cccnc1`, for which the inhibition is 8.93%. In the case of `Clc1cccc(CN2CCN(C3CCCC3)CC2)c1`, the inhibition is 12.9%. On to `O=C(C1CCN(Cc2nc3ccccc3[nH]2)CC1)N1CCN(c2ccccn2)CC1`, for which the inhibition was 0.24%.

Consider `CCN(CC)CCN1COc2c(cc(Cl)c3cccnc23)C1`, for which the inhibition is 107% (active). As for `O=C(c1cccs1)N1CCC(N2CCN(Cc3ccccc3)CC2)CC1`, the figure is 1.58%; as for `CN1CCN(CCOCCOc2ccccc2Cl)CC1`, 6.9%; as for `O=C(CNCc1cccnc1)Nc1ccc(C(=O)N2CCCCC2)cc1`, 7.91%. As for `CCCS(=O)(=O)N1CCN(Cc2ccc(OC)c(OCc3ccccc3)c2)CC1`, the figure is -0.41%; as for `COc1cc(CN2CCN(Cc3cc(OC)c(OC)cc3OC)CC2)cc(OC)c1`, 7.67%; as for `CCCn1c(C)cc(-c2csc(NC(=O)Cc3ccsc3)n2)c1C`, 21.7%. As for `O=[N+]([O-])c1ccc(OCc2nnc(SCCN3CCOCC3)n2-c2ccccc2)cc1`, the figure is 2.94%; as for `c1ccc(-n2cc(CN3CCOCC3)c(-c3ccc4c(c3)OCCO4)n2)cc1`, 13.2%.

For `COc1cc(CN2CCN(Cc3ccc(Cl)cc3)CC2)c([N+](=O)[O-])cc1OC`, the inhibition is 5.78%. As for `CCOc1cc(CN2CCN(Cc3ccccn3)CC2)ccc1OC`, the inhibition was 13.2%.
